aSyn rescue – qHTS of alpha-syn Inhibitors | Yeast expressing alpha-synuclein, growth rescue, BacTiter-Glo, 24 h | Potency, µM (top dose mostly 46.1 µM), inactives show at the highest dose growth rescue (activation), most hits filed as activators | hit rate 0.14% among 370,000 | AID 652106, 2013; further: % of control where 0% means no effect; nearly all actives have a fitted effect of over 65% in size
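Rescue of yeast growth: cells expressing toxic alpha-synuclein, induced in galactose at OD600 0.02, incubated with compound 24 h at 30 C. ATP luminescence quantified growth; inhibitors of toxicity appear as activators.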
Abeta yeast res – qHTS for compounds that reverse cellular toxicity of Amyloid beta (A-beta) peptide in yeast: Primary Screen; AID 1347071, 2019; Potency, µM (series often up to 46.1 µM), usual class: activators; hit rate 0.063% among 410,000; yeast expressing A-beta42, growth rescue, OD600, 48 h; response scale: 0% DMSO, 100% iron-clioquinol control; further: nearly all actives have a fitted effect of over 55% in size
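Growth rescue measured by 600 nm absorbance after 48 h yeast culture at 30 C with compound. Values normalized between DMSO and an equimolar ferric chloride plus clioquinol control.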
Mito fusion yeast – qHTS Assay for Small Molecule Inhibitors of Mitochondrial Division or Activators of Mitochondrial Fusion; S. cerevisiae fusion-defective mutant growth rescue, CellTiterGlo 48 h; Potency, µM (titrated, usually from 46.1 µM), for inactives: at the highest dose growth rescue (activation), actives largely listed as activators; hit rate 0.23% among 320,000; further: % of control where 0% means no effect; nearly all actives have a fitted effect of over 45% in size
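S. cerevisiae fusion-defective temperature-sensitive mutants (e.g. fzo1-1, mgm1-5) grown 48 h at 37C in YPEG (ethanol/glycerol non-fermentable) medium with 23 nl compound per well; growth rescue read as CellTiterGlo luminescence.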
TDP-43 yeast inh – qHTS of TDP-43 Inhibitors; Potency, µM (top dose mostly 46.1 µM), for the others: top-dose growth rescue (activation), usual class: activators; AID 652104, 2013; TDP-43 expressing yeast growth rescue, BacTiter-Glo, 24 h; hit rate 1.8% among 410,000; further: % of control where 0% means no effect; nearly all actives have a fitted effect of over 50% in size
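Yeast expressing TDP-43 (pregrown in raffinose, seeded at OD600=0.02 in galactose medium) exposed to compounds 24 hr at 30 deg C. Growth read by BacTiter-Glo luminescence; rescue of toxicity appears as increased signal.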
FUS suppressor – qHTS for Suppressors of FUS Proteinopathy: Primary screen using FUS-linked yeast assay; hit rate 0.24% among 390,000; S. cerevisiae FUS-expressing, growth rescue, OD600, 24 h; Potency, µM (highest dose often 76.6 µM), most hits filed as activators;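 further: plate controls were DMSO vehicle for no effect and reference control for full effect; nearly all actives have a fitted effect of over 55% in size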
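Compound concentration series was pinned onto galactose-induced FUS-expressing yeast seeded at OD 0.005. Plates sat 24hr at 30C; absorbance at 600 nm gave growth. DMSO served as background control.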
The depositor's hits bear a star; [ ] = another dose, or the depositor's remark. A selection: hits, their analogues and other compounds. The true share with any hit is near 2.2%. The call rests on the fitted dose curve; in most records, active means well fitted curve in the direction sought with a large enough effect; inconclusive means small, poorly fitted or top-dose-only effect, or another doubt; inactive means no such curve, though single readings can be large; an effect the other way counts as inactive or inconclusive. Potency means the concentration at half of the fitted maximal effect.

How did CCOC(=O)C1=C(C)N=c2s/c(=C\c3ccc(OCC(=O)O)c(OC)c3)c(=O)n2C1c1ccc(OC)cc1 (configuration not stated) do in these assays?
aSyn rescue: 1%; Abeta yeast res: inactive; Mito fusion yeast: 1%; TDP-43 yeast inh: 8%; FUS suppressor: 35µM*

What do the screens show for `Cn1c(=O)c(=O)n(C)c2cc(N3CCCC3)c(NC(=O)c3ccccc3Cl)cc21`?
Abeta yeast res: inactive; TDP-43 yeast inh: 0%; FUS suppressor: inactive

How did O=C1NC(=O)/C(=C/c2ccc3nccnc3c2)S1 do in these assays?
aSyn rescue: 8%; Mito fusion yeast: 9.2µM*

What do the screens show for `CC1CC(C)CN(C(=O)c2ccc3c(c2NCCO)C(=O)c2ccccc2C3=O)C1` (configuration not stated)?
aSyn rescue: -1%; Abeta yeast res: inactive; Mito fusion yeast: 5%; TDP-43 yeast inh: 18µM*; FUS suppressor: inactive

What do the screens show for `Clc1cccc(OCc2nc(-c3ccncc3)no2)c1`?
aSyn rescue: -7%; Abeta yeast res: inactive; Mito fusion yeast: -14%; TDP-43 yeast inh: 11µM*; FUS suppressor: inactive

What do the screens show for `COc1ccc(C2CC(=O)Nc3c2c(=O)nc2c(C)cccn32)cc1` (configuration not stated)?
aSyn rescue: inconclusive; Abeta yeast res: inactive; TDP-43 yeast inh: -7%; FUS suppressor: inactive

Results for O=C1CCC[C@H]2Cc3nc4cccc(Cl)c4cc3C[C@]23CCCN13 ?
FUS suppressor: inactive

Results for COC(=O)[C@]12CCCCC=C1N(Cc1ccccc1)C(=O)[C@H](CC(=O)NCC13CC4CC(CC(C4)C1)C3)C2 ?
aSyn rescue: 3%; Abeta yeast res: inactive; TDP-43 yeast inh: 12%; FUS suppressor: inconclusive

How did O=C(Cn1nc(Cl)nc1Cl)c1ccc(F)cc1 do in these assays?
aSyn rescue: 2%; Abeta yeast res: inactive; Mito fusion yeast: -4%; TDP-43 yeast inh: 24%; FUS suppressor: inactive

Results for Cc1cc(C)n(-c2nc(Nc3ccccc3C(F)(F)F)nc(-n3nc(C)cc3C)n2)n1 ?
aSyn rescue: inconclusive; Abeta yeast res: inactive; Mito fusion yeast: inconclusive; TDP-43 yeast inh: 20µM*; FUS suppressor: inconclusive

What do the screens show for `Cc1ccc(C2CC(=O)Nc3c2ccc2ccccc32)cc1[N+](=O)[O-]` (configuration not stated)?
aSyn rescue: 11%; Abeta yeast res: inactive; Mito fusion yeast: 22µM*; TDP-43 yeast inh: 25µM*; FUS suppressor: inactive

What do the screens show for `COc1cccc(NC(=O)CSc2cc(C)[nH]c(=O)n2)c1`?
Abeta yeast res: inactive; TDP-43 yeast inh: 13%; FUS suppressor: inactive

What do the screens show for `S=C(Nc1ccccc1)Nc1ccccc1-n1cccc1`?
aSyn rescue: 16%; Abeta yeast res: 13µM*; Mito fusion yeast: -7%; TDP-43 yeast inh: inconclusive; FUS suppressor: inactive

How did Cc1ccc(C)c(S(=O)(=O)NCCc2csc(-c3ccc(Cl)cc3)n2)c1 do in these assays?
Abeta yeast res: inactive; TDP-43 yeast inh: 22µM*; FUS suppressor: inactive

What do the screens show for `Cc1ccc(F)cc1CNC(=O)c1cc(COc2ccc3ncccc3c2)on1`?
aSyn rescue: 0%; Abeta yeast res: inactive; Mito fusion yeast: -1%; TDP-43 yeast inh: 10%; FUS suppressor: inactive

What do the screens show for `O=C(Nc1ccc(Cl)c(Cl)c1)c1ccccc1`?
aSyn rescue: -7%; Abeta yeast res: inactive; Mito fusion yeast: inconclusive; TDP-43 yeast inh: inconclusive; FUS suppressor: inactive

How did CCc1ccc(-c2nc3c(=O)n(C)c(=O)nc-3n(CC)n2)cc1 do in these assays?
aSyn rescue: -83%

Results for COC(=O)[C@]12C[C@H](CC(=O)NCCC(C)C)C(=O)N(Cc3ccc(Cl)cc3Cl)C1=C[C@H](C(C)C)O[C@@H]2C1CC1 ?
FUS suppressor: inactive

What do the screens show for `COc1ccc(C)cc1NC(=O)C1CC1c1ccccc1` (configuration not stated)?
aSyn rescue: -29%; Abeta yeast res: inactive; TDP-43 yeast inh: 16µM*; FUS suppressor: inactive

How did Cc1ccc(C(C)C)c(Oc2nnnn2-c2ccccc2)c1 do in these assays?
aSyn rescue: -24%; Abeta yeast res: inactive; Mito fusion yeast: 14%; TDP-43 yeast inh: 0%; FUS suppressor: inactive

Results for COC(=O)N1CCCC(c2cc(C(=O)Nc3ccccc3Cl)no2)C1 (configuration not stated) ?
aSyn rescue: 22%; Abeta yeast res: inactive; TDP-43 yeast inh: inconclusive; FUS suppressor: inactive

Results for COc1ccc(OC)c(NS(=O)(=O)c2cc3c(cc2Cl)N(C(C)=O)CCO3)c1 ?
aSyn rescue: inconclusive; Abeta yeast res: inactive; TDP-43 yeast inh: -2%; FUS suppressor: inactive

What do the screens show for `O=C(/C=C/c1ccc(Br)cc1)NC(=S)NNC(=O)c1ccco1`?
aSyn rescue: 22µM*; Abeta yeast res: inactive; Mito fusion yeast: -13%; TDP-43 yeast inh: 5.6µM*; FUS suppressor: inactive

How did O=C(c1ccccc1)c1nn(-c2ccccc2)c(=O)cc1-c1ccccc1 do in these assays?
aSyn rescue: 11%; Abeta yeast res: inactive; TDP-43 yeast inh: 12%; FUS suppressor: inactive

How did COC(=O)c1ccc(Cn2c(SCC(=O)NCc3ccccc3)nc3ccccc32)cc1 do in these assays?
Abeta yeast res: inactive; TDP-43 yeast inh: 35µM*; FUS suppressor: inconclusive

What do the screens show for `Fc1cccc(Nc2ncnc3sccc23)c1`?
aSyn rescue: -8%; Abeta yeast res: inactive; Mito fusion yeast: -49%; TDP-43 yeast inh: 20µM*; FUS suppressor: inactive

Results for CCc1ccc(NS(=O)(=O)c2ccc3[nH]cc(C(=O)NC4CCCC4)c(=O)c3c2)cc1 ?
Abeta yeast res: inactive; TDP-43 yeast inh: 11%; FUS suppressor: 28µM*

What do the screens show for `CCC(=O)N1c2ccccc2CC1C(=O)NCCCN1CCN(c2ccccc2)CC1` (configuration not stated)?
Abeta yeast res: inactive; TDP-43 yeast inh: 9%; FUS suppressor: inactive

Results for COc1ccc2cc(C(=O)NCc3ccc4c(c3)CCN4C(=O)c3ccc(F)cc3)[nH]c2c1 ?
Abeta yeast res: inactive; TDP-43 yeast inh: 16µM*; FUS suppressor: inactive

What do the screens show for `Cc1ccccc1OCC(=O)Nc1ccccc1NC(=O)c1ccco1`?
aSyn rescue: 7%; Abeta yeast res: inactive; Mito fusion yeast: 17%; TDP-43 yeast inh: 6%; FUS suppressor: inactive

What do the screens show for `COc1cc(C=O)ccc1OCc1cccc(Br)c1`?
aSyn rescue: 14%; Abeta yeast res: inactive; Mito fusion yeast: 1%; TDP-43 yeast inh: 20µM*

How did Cc1cc(NC(=O)COC(=O)c2ccc(Cl)cc2)no1 do in these assays?
aSyn rescue: 4%; Abeta yeast res: inactive; TDP-43 yeast inh: 18%; FUS suppressor: inactive

Compound activity deposited in PubChem BioAssay by National Center for Advancing Translational Sciences (NCATS).
